Among the test systems are NCI-H23 lung; NCI-H226 lung; NCI-H322M lung; HOP-62 NSCLC; NCI-H460 lung; NCI-H522 lung; 786-0 renal; A549/ATCC NSCLC; HOP-92 NSCLC; COLO 205 colon.
Holding throughout (test): NCI-60 one-dose screen, 48 h (100 = growth as untreated, 0 = no growth, -100 = all killed)
What all share (settings): 10 µM unless noted

Compounds without any hit were thinned out: in the full panel of roughly 83,000, 20% have a hit.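 How to read the values: 0–100, growth inhibition (40 = 60% inhibited); 0, no net growth; -100 to 0, cell death (-40 = 40% of starting cells died; -100 = all dead).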 A number with no mark means an inactive call. The source made the active and inactive calls. The calls were made as follows: active = growth percent below 10; inactive = the rest.

`CC(C)(C)Nc1c(-c2c3ccccc3cc3ccccc23)nc2ccccn12`: the growth was 77.4% in the test with NCI-H23 lung; 83.9% in the test on NCI-H226 lung; 71.2% in the test with NCI-H322M lung; 65.1% with HOP-62 NSCLC; 77% with NCI-H460 lung; 59.1% with NCI-H522 lung. The growth in the test with 786-0 renal was 72%.

In the case of `O=C1CSC(c2ccccc2Cl)N1c1nnc(Cn2cnnc2)o1` (configuration not stated), the growth in the test on NCI-H23 lung is 51.7%; with NCI-H226 lung it was 78.8%; in the test with NCI-H322M lung, 87.1%; with HOP-62 NSCLC, 37.3%; with NCI-H460 lung, 34.2%; with NCI-H522 lung, 101%. Also, the growth in the test on A549/ATCC NSCLC is 58%; in the test on 786-0 renal, 41.9%.

For `COc1ccc2c(c1)/C(=C\c1sc(=S)[nH]c1O)C(C(=O)O)=N2`, the growth is 99.1% in the test on NCI-H23 lung; 99.3% in the test with NCI-H226 lung; 102% in the test on NCI-H322M lung; 116% in the test with HOP-62 NSCLC; 108% in the test on NCI-H460 lung; 91.6% in the test with HOP-92 NSCLC. In addition, in the test with 786-0 renal, the growth is 102%.

For `O=C(NC(=S)Nc1ccc(-c2nc3ccccc3[nH]2)cc1)c1ccc2ccccc2c1`, the growth in the test with NCI-H23 lung is 58.1%; in the test with NCI-H226 lung it was 51.1%; in the test with NCI-H322M lung it was 21.5%; in the test with HOP-62 NSCLC, 8.8% (active); in the test with NCI-H460 lung it was 5.41% (active); in the test with NCI-H522 lung, 63.2%. Further, the figures for the growth in the test with A549/ATCC NSCLC and with 786-0 renal were 26.3% and -67.5% (active), respectively.

As to `COc1cccc(-c2nc3sccn3c2-c2ccnc(NCCNS(=O)(=O)c3c(Cl)cccc3Cl)c2)c1`, the growth in the test on NCI-H23 lung is 60.2%; in the test on NCI-H226 lung, 57.4%; in the test on NCI-H322M lung, 87.4%; with HOP-62 NSCLC, 88.4%; in the test with NCI-H460 lung it was 61%; in the test with NCI-H522 lung, 60.5%. Also, the results for the growth in the test on A549/ATCC NSCLC and in the test with 786-0 renal were 47.1% and 62.6%, respectively.

Take `O=S(=O)(Cc1ccccc1)c1nc2ccccc2s1`: the growth was 56.3% in the test on NCI-H23 lung; 82.9% with NCI-H226 lung; 93.8% in the test with NCI-H322M lung; 105% in the test on HOP-62 NSCLC; 103% in the test with NCI-H460 lung; 13.2% with NCI-H522 lung. Besides, the growth is 98.4% with A549/ATCC NSCLC and 88.9% with 786-0 renal.

For the molecule `COc1ccc(/C=N/NC(=O)Cn2c(-c3ccc(S(C)(=O)=O)cc3)nc3cc(Cl)ccc32)cc1`, the growth was 29.9% with NCI-H23 lung; 57.1% in the test on NCI-H226 lung; 51.4% in the test with NCI-H322M lung; 30.5% with HOP-62 NSCLC; 7.74% (active) in the test on NCI-H460 lung; 2.78% (active) in the test on NCI-H522 lung. Moreover, the growth in the test on A549/ATCC NSCLC is 17.4%; in the test with 786-0 renal it was 39.2%.

For the molecule `COc1cc2c(c(OC)c1OC)C(=O)/C(=C/c1cc(C)c(O)c(C)c1)S2`, the growth was 36.9% in the test on NCI-H23 lung; 34.3% in the test on NCI-H226 lung; 40.8% with NCI-H322M lung; 46.5% in the test with HOP-62 NSCLC; 12.7% in the test with NCI-H460 lung; 14.6% with NCI-H522 lung. Besides, the growth with A549/ATCC NSCLC was 44.4%; in the test with 786-0 renal, 42.6%.

As for `COc1cc2c(cc1OC)-c1ccc3cc4c(cc3c1N(CCCn1ccnc1)C2)OCO4`, the growth was 16.6% in the test on NCI-H23 lung; 51.9% in the test on NCI-H226 lung; 76.9% in the test on NCI-H322M lung; 24.9% in the test with HOP-62 NSCLC; 6.34% (active) in the test on NCI-H460 lung; -19.1% (active) with NCI-H522 lung. The values for the growth in the test with A549/ATCC NSCLC and in the test with 786-0 renal were 56.2% and 35.1%, respectively.

`Cc1nc(C)c(-c2nn3c(-c4cccc(F)c4)nnc3s2)s1`: the growth is 97.3% in the test on NCI-H23 lung; 102% in the test with NCI-H226 lung; 106% with NCI-H322M lung; 98.7% with HOP-62 NSCLC; 102% in the test with NCI-H460 lung; 101% in the test with COLO 205 colon.

Consider `NC(=O)CC1(O)C=C(Br)C(=O)C(Br)=C1`, for which the growth with NCI-H23 lung was 57.3%; in the test with NCI-H226 lung it was -57.6% (active); with NCI-H322M lung it was 113%; in the test with HOP-62 NSCLC, 108%; in the test with NCI-H460 lung it was 104%; in the test with HOP-92 NSCLC, -50.9% (active). In addition, the results for the growth in the test with A549/ATCC NSCLC, in the test on 786-0 renal and with COLO 205 colon were 112%, 70.8% and -66.1% (active), respectively.

Turning to `Cc1cc(Cl)nc(N(CCCNc2ccnc3cc(Cl)ccc23)Cc2ccccn2)n1`, the growth with NCI-H23 lung is 33.6%; in the test on NCI-H226 lung, 65%; in the test on NCI-H322M lung it was 68.7%; with HOP-62 NSCLC it was 64%; in the test with NCI-H460 lung, 48.7%; in the test on NCI-H522 lung, 40%. For the same molecule, the growth in the test on A549/ATCC NSCLC is 56.1%; with 786-0 renal, 47.4%.

Consider `CS(=O)(=O)c1ccc(-c2[nH]c3ccc(F)cc3c2/C=N/O)cc1`, for which the growth is 94.3% with NCI-H23 lung; 92.8% in the test with NCI-H226 lung; 90.1% with NCI-H322M lung; 80.7% with HOP-62 NSCLC; 105% in the test with NCI-H460 lung; 82% with NCI-H522 lung. Further, the growth in the test with A549/ATCC NSCLC is 82%; with 786-0 renal it was 95.8%.

In the case of `NC(N)=N/N=C/c1ccc(Br)cc1`, the growth with NCI-H23 lung is 56.4%; with NCI-H226 lung it was 72.1%; with NCI-H322M lung it was 98.6%; in the test on HOP-62 NSCLC, 10.2%; in the test on NCI-H460 lung, 14.3%; in the test on A549/ATCC NSCLC, 34.6%. In the test on 786-0 renal, the growth was -38.3% (active).

For `CCOC(=O)c1ccc(-c2ccc3cc(OC)ccc3c2)nc1C`, the growth in the test with NCI-H23 lung is 93%; in the test with NCI-H226 lung, 116%; in the test with NCI-H322M lung it was 90.3%; in the test on HOP-62 NSCLC, 107%; in the test with HOP-92 NSCLC it was 104%; in the test on NCI-H522 lung, 72.7%. Besides, the growth was 95.4% in the test on A549/ATCC NSCLC, 85.7% in the test with 786-0 renal and 105% in the test on COLO 205 colon.

Source of the values: PubChem BioAssay (NCI).
